From PubChem BioAssay
NSD2 inh = NSD2 histone methyltransferase inhibitors, primary screen, biochemical, AlphaScreen, single concentration, set 2; NSD2 peptide methylation, 120 min; 310,000 compounds, 0.54% hits; inhibition, % at 12.5 µM; AID 743445, 2014; Histone-lysine N-methyltransferase NSD2 (Homo sapiens), O96028; in the data active = inhibition above about 50%
RAD52 inh = RAD52 DNA annealing inhibitors, primary screen, biochemical, FRET, single point, set 2; inhibition, % at 18.7 µM; 360,000 compounds, 0.46% hits; recombinant RAD52 DNA annealing, FRET fluorescence; DNA repair protein RAD52 homolog (Homo sapiens), P43351;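 active = every replicate showing at least 50% inhibition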
Target sequence (P43351 whole entry, looked up): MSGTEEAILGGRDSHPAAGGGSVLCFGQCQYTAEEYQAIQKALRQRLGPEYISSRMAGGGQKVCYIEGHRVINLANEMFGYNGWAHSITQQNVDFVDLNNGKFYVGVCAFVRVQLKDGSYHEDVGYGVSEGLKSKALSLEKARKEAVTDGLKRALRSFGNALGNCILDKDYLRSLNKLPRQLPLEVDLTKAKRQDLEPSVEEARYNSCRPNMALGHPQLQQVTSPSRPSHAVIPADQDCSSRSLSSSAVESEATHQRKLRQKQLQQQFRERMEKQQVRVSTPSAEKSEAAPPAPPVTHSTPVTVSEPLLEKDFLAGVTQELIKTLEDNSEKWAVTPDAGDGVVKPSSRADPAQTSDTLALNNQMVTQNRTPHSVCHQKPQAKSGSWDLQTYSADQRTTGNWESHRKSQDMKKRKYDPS
miR122 inh = miR-122 Renilla sensor signal increase in Huh7, primary screen, miR-122 inhibitor project, cell-based, single point, plate reader; Huh7 miR-122 Renilla luciferase sensor, 48 h; neutral wells = 0, positive control = 100; activation (reporter increase), % at 12.5 µM; 340,000 compounds, 0.3% hits;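 active = mean replicate activation score at least 90 and every replicate individually at or above 90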;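 note: higher luciferase means less miR-122 activity so hits act as miR-122 inhibitors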
Casp6 inh = human caspase-6 inhibitors, primary screen, biochemical, VEID-R110 fluorescence, single point, set 2. P55212. purified caspase-6, Z-VEID-R110 cleavage fluorescence. inhibition, % at 12.5 µM. 350,000 compounds, 0.53% hits. AID 686996, 2013;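 active = mean inhibition across replicates at least about 35%, with every replicate also reaching that limit, limit read from the data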
AF4-AF9 inh = inhibitors of AF4 peptide binding to AF9, primary screen, biochemical, AlphaScreen, biotin-AF4 peptide, FLAG-AF9, single point | 350,000 compounds, 0.47% hits | inhibition, % at 10 µM | AID 651704, 2012;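 active = every replicate reaching a set inhibition limit, whatever the replicate mean, cut at about 25% in these data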
RAD52 DNA ctr = DNA-binding compounds via dye displacement, dose response, artefact control for RAD52 inhibitor project, biochemical, fluorescence polarization, cherry-pick | shares compounds with RAD52 inh | Salmon sperm DNA/acridine orange FP displacement | AC50, µM | 1,000 compounds, 8% hits;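 active = fitted half-maximal concentration for signal loss at or below twice the highest dose tested, in every separate run, actives reach about 64 µM in these data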
CASP1 counter = human caspase-1 inhibitors, dose response, selectivity assay for caspase-6 inhibitor project, biochemical, Z-YVAD-R110 fluorescence, cherry-pick, set 2; shares compounds with Casp6 inh; purified caspase-1, Z-YVAD-R110 cleavage fluorescence; activity change, negative = inhibition, % at 35 µM; 100 tested, under 10 active;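 active = compounds lowering fluorescence whose fitted half-maximal concentration is no more than twice their top tested dose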
Numbers stand for hits. Rows were chosen to be rich in hits. Some 1.5% of all compounds tested hit in one or more screens of this group.

For CN1CCN(c2nc(-c3ccccc3O)nc3ccccc23)CC1 the results were NSD2 inh inactive, RAD52 inh 53.3, Casp6 inh inactive, AF4-AF9 inh inactive and RAD52 DNA ctr inactive.
For C[C@@H]1CN([C@@H](C)CO)C(=O)Cc2cc(NS(=O)(=O)c3ccc(F)cc3)ccc2O[C@H]1CN(C)Cc1ccc(C(=O)O)cc1 the results were RAD52 inh inactive, Casp6 inh inactive and AF4-AF9 inh inactive.
For CC(C)(C)NCC(O)CON=C1c2ccccc2-c2ccccc21 (configuration not stated) the results were NSD2 inh inactive, RAD52 inh 55, Casp6 inh inactive, AF4-AF9 inh inactive and RAD52 DNA ctr inactive.
Screening c1ccc2c(NCCc3c[nH]c4ccccc34)c3ccccc3nc2c1 returned NSD2 inh inactive, RAD52 inh 97.1, Casp6 inh inactive, AF4-AF9 inh 43.7 and RAD52 DNA ctr 41.4µM.
C[C@@H]1CN([C@@H](C)CO)C(=O)c2cc(NC(=O)CCC(F)(F)F)ccc2O[C@@H](C)CCCCO[C@H]1CN(C)C(=O)Nc1ccccc1 was read as RAD52 inh inactive, miR122 inh inactive, Casp6 inh inactive and AF4-AF9 inh inactive.
`CCN(CC)Cc1cc2[nH]c3c4ccc(Cl)cc4ncc3c2cc1OC` gave NSD2 inh inactive, RAD52 inh 102, miR122 inh inactive, Casp6 inh inactive, AF4-AF9 inh inactive and RAD52 DNA ctr inactive.
For CN(C)C(=O)c1cccc(-c2cnc3c(NC=O)cc(-c4ccccc4F)cn23)c1 the results were NSD2 inh inactive, RAD52 inh inactive, miR122 inh inactive, Casp6 inh inactive and AF4-AF9 inh inactive.
CN(C)CCNc1cc(-c2ccncc2)nc2ccccc12 was read as NSD2 inh inactive, RAD52 inh 80.0, miR122 inh inactive, Casp6 inh inactive, AF4-AF9 inh inactive and RAD52 DNA ctr inactive.
Screening CC(=O)NS(=O)(=O)c1ccc(NS(=O)(=O)c2ccc3ccccc3c2)cc1 returned NSD2 inh inactive, RAD52 inh inactive, miR122 inh inactive, Casp6 inh inactive and AF4-AF9 inh inactive.
`Cc1ccc(S(=O)(=O)Nc2cccc3c2O[C@@H](CN(C)C(=O)NC2CCCCC2)[C@H](C)CN([C@@H](C)CO)C3=O)cc1` gave RAD52 inh inactive, miR122 inh inactive, Casp6 inh inactive and AF4-AF9 inh inactive.
Cc1ccc(-c2nc(C(=O)NCCCN3CCOCC3)cc3c2[nH]c2ccccc23)cc1 was read as RAD52 inh 94, miR122 inh inactive, Casp6 inh inactive, AF4-AF9 inh inactive and RAD52 DNA ctr inactive.
Screening COc1cc(NC(C)CCCN)c2ncccc2c1 (configuration not stated) returned RAD52 inh 84, miR122 inh inactive, Casp6 inh 91, AF4-AF9 inh 31, RAD52 DNA ctr inactive and CASP1 counter inactive.
For COc1ccc(-c2cc3nc(NCCN4CCCC4)n(C)c(=O)c3s2)cc1OC the results were NSD2 inh inactive, RAD52 inh 84, miR122 inh inactive, Casp6 inh inactive, AF4-AF9 inh inactive and RAD52 DNA ctr inactive.
Cc1cccn2c(=O)c3cc(C#N)c(=NC(=O)c4ccccc4)n(Cc4ccco4)c3nc12 was read as NSD2 inh inactive, RAD52 inh inactive, miR122 inh inactive, Casp6 inh inactive and AF4-AF9 inh inactive.
`C[C@@H]1CN([C@@H](C)CO)C(=O)c2cc(C#Cc3cccc(F)c3)cnc2O[C@@H]1CN(C)CC1CC1` gave miR122 inh inactive.
For CC(=O)Nc1cc(-c2ccc(N3CCN(C)CC3)cc2)cn2c(-c3cccc(C(C)=O)c3)cnc12 the results were NSD2 inh inactive, RAD52 inh 70, Casp6 inh inactive, AF4-AF9 inh inactive and RAD52 DNA ctr inactive.
CC(C)c1cn(CC[C@@H]2CC[C@H](NC(=O)C3CCOCC3)[C@H](CO)O2)nn1 was read as RAD52 inh inactive, Casp6 inh inactive and AF4-AF9 inh inactive.
For OC[C@@H]1CN(CCc2ccccc2)C[C@H](n2cnc3c(NCc4ccc(F)cc4)ncnc32)O1 the results were NSD2 inh inactive, RAD52 inh 74.5, miR122 inh inactive, Casp6 inh inactive, AF4-AF9 inh inactive and RAD52 DNA ctr inactive.
CSc1ccc2c(c1)N(CCC1CCCCN1C)c1ccccc1S2 (configuration not stated) was read as RAD52 inh 51.1, miR122 inh inactive, Casp6 inh inactive, AF4-AF9 inh 38.5 and RAD52 DNA ctr inactive.
`CN(C)CCCNc1cc(O)c2ncccc2c1` gave RAD52 inh 70, miR122 inh inactive, Casp6 inh 87, AF4-AF9 inh 76, RAD52 DNA ctr inactive and CASP1 counter inactive.
Screening CC(C)NC(=O)Nc1ccc2c(c1)C(=O)N([C@@H](C)CO)C[C@@H](C)[C@@H](CN(C)C(=O)CCCN(C)C)OCCCC[C@H](C)O2 returned RAD52 inh inactive, miR122 inh inactive, Casp6 inh inactive and AF4-AF9 inh inactive.
Screening C/C=C/c1ccc([C@H]2[C@H](CO)N3CCCCN(S(=O)(=O)c4ccc(OC)cc4)C[C@@H]23)cc1 returned RAD52 inh inactive, miR122 inh inactive, Casp6 inh inactive and AF4-AF9 inh inactive.
For CCCCCc1ccc(OCCCC[n+]2cccc(C)c2)c(CCCCC)c1 the results were NSD2 inh inactive, RAD52 inh 76, miR122 inh inactive, Casp6 inh inactive, AF4-AF9 inh inconclusive and RAD52 DNA ctr inactive.
COc1cccc(CNc2nc3cc(-c4ccccc4)sc3c(=O)n2C)c1 was read as NSD2 inh inactive, RAD52 inh inactive, miR122 inh inactive, Casp6 inh inactive and AF4-AF9 inh inactive.
Screening C[C@@H]1CCCCO[C@H](CN(C)C(=O)C2CCCCC2)[C@H](C)CN([C@H](C)CO)C(=O)c2cc(NC(=O)Nc3cccc4ccccc34)ccc2O1 returned RAD52 inh inactive, miR122 inh inactive, Casp6 inh inactive and AF4-AF9 inh inactive.
`Cc1cc2nc(N=C(N)N)nc(C)c2cc1C` gave NSD2 inh inactive, RAD52 inh 84.5, miR122 inh inactive, Casp6 inh inactive, AF4-AF9 inh inactive and RAD52 DNA ctr inactive.
Screening O=[N+]([O-])c1ccc(COc2ccccc2CN2CCCC2)cc1 returned RAD52 inh 77, miR122 inh inactive, Casp6 inh inactive, AF4-AF9 inh inactive and RAD52 DNA ctr inactive.
For CCOC(=O)c1c(-c2ccc(Br)cc2)csc1/N=C/C1C(=O)CC(C)(C)CC1=O the results were NSD2 inh inactive.
